Results filed as inconclusive are left out. Unmarked numbers belong to inactive results. The source made the active and inactive calls. Calls follow the shape of the dose curve; as a rule, active = well fitted cell-killing curve with a large enough effect; inconclusive = small, poorly fitted or top-dose-only effect; inactive = flat fitted curve, though single readings scatter.
Assay: Quantitative highthroughput screen to assess conditional lethalithy of P12 Ichikawa cells grown in RPMI1640 with untreated serum (RPMI+s) (AID 1963881); also: nearly all actives have a fitted effect of over 35% in size
Conditions: ATP luminescence, 48 h; Potency: viability; series mostly up to 45.8 µM; viability: at the top concentration
Source text: Assay Provider: Jason Cantor Ph.D.
Department of Biochemistry
University of Wisconsin-Madison, Madison, WI, USA
Chemical screening studies have identified drug sensitivities across hundreds of cancer cell lines but most putative therapeutics fail to translate. Discovery and development of drug candidates in models that more accurately reflect nutrient levels in human blood is a major challenge. Here we performed high-throughput screens in conventional versus Human Plasma-Like Medium (HPLM) to identify compounds that were "missed" when screening using the artificial culture condition. Sets of conditional anticancer compounds spanned phases of clinical development and included non-oncology drugs were assessed. […] We also traced conditional phenotypes for several chemotherapeutics to availability of HPLM-specific metabolites and confirmed others for compounds whose reported targets are encoded by nonessential genes. Our findings establish generalizable strategies for exploiting conditional lethality in HPLM to reveal therapeutic candidates and mechanisms of action in cancer cells.
Described herein are the results of each viability screens against three cell lines: NOMO1 (an acute myeloid leukemia cell line); P12-Ichikawa (a T-cell acute lymphoblastic leukemia); and SEM (a B-cell ALL). Each assay was screened using 3 different cell culture media: homemade human plasma-Like medium with 10% dialyzed fetal bovine serum (HPLM+ds); RPMI1640 with 10% untreated FBS and 5mM glucose (RPMI+s); and RPMI1640 with 10% dialyzed fetal bovine serum and 5 mM glucose (RPMI+ds).
PROTOCOL TABLE (as described by Inglese J, Shamu CE and Guy RK. 2007)
SEQUENCE No. (e.g., 1, 2, 3, etc.); […] (e.g., Cells, Incubation, Reagent, etc.); VALUE and DESCRIPTION.
1; Cells; 5 uL; white, solid bottom 1536-well Greiner assay plate.
2; Compounds; 23 nL; Kalypsis pin tool (Wako USA) equipped with a 1536-well pin head to transfer to the assay plates.
3; Incubation; 48 hours; 37C incubation.
4; Reagent; 3 uL; CellTiter Glo (Promega).
5; Incubation; 5 min, room temperature
6; Detection; Luminescence, Viewlux PerkinElmer.
NOTES (numbers refer to Sequence numbers above)
1. Briefly, 5 ul of cell reagent was dispensed using a Multidrop Combi Dispenser. The NOMO1 and SEM cells were plated at 500 cells/well and the P12-Ichikawa line at 1000 cells/well.
2. After seeding the cells, 23 nL of MIPE 4.1 library compounds (in DMSO) were added to each plate using a Kalypsys 1536 Pintool dispenser. Bortezomib at final concentration of […] and DMSO were added to each plate as positive and negative controls respectively. For each screen, MIPE 4.1 compounds were added over an eleven-point concentration range […] in 3-fold dilutions.
3. Each plate was covered with a stainless steel gasketed lid to prevent evaporation and incubated for 48 hour at 37C, 95% relative humidity, and 5% CO2.
4-5. Three microliter CellTilter-GloTM luminescent substrate mix (Promega) reagent was added to the assay plate and incubated at room temperature for 5 min.
6. The luminescence signal was measured using a ViewLux (PerkinElmer) multiplate reader with a 2 second exposure time per plate. Data for each compound were normalized as percent viability such that measurements for DMSO and the empty well controls in each plate were defined as 100% and 0%, respectively.
Potency is read from the fitted curve at half-maximal effect.

Row | Structure (SMILES) | Potency | viability
1 | Cc1cnc(Nc2ccc(CN3CCOCC3)cc2)nc1Nc1cccc(S(=O)(=O)NC(C)(C)C)c1 | 4.18 µM (active) | 
2 | CN(C)CC(=O)N1CCC(c2ccc(NC(=O)c3ncc(C#N)[nH]3)c(C3=CCCCC3)c2)CC1 |  | 105%
3 | CCCCOCCOc1nc(-c2ccc(C(=O)O)c(F)c2)sc1C |  | 98.3%
4 | O=C(Nc1nnc(-c2ccco2)o1)c1cc(-c2ccccc2)nc2ccccc12 | 26.4 µM (active) | 
5 | Nc1ccn([C@@H]2O[C@H](CO)[C@@H](O)C2O)c(=O)n1 (stereo not given in full) |  | 84.6%
6 | COc1ccccc1N1CCN(CC(O)COc2cccc3ccccc23)CC1 (stereo not given) | 13.2 µM (active) | 
7 | N=c1ccn2c(n1)O[C@H]1[C@@H](O)[C@@H](CO)O[C@H]12 | 0.118 µM (active) | 
8 | CC[C@@H]1C(=O)N(C)c2cnc(Nc3ccc(C(=O)NC4CCC(N5CCN(CC6CC6)CC5)CC4)cc3OC)nc2N1C(C)C (stereo not given in full) | 0.0743 µM (active) | 
9 | CC(C)N1[N]C(=C2C=c3cc(O)ccc3=N2)c2c(N)ncnc21 | 4.18 µM (active) | 
10 | C[C@@H]1CCO[C@H]2Cn3cc(C(=O)NCc4ccc(F)cc4F)c(=O)c(O)c3C(=O)N12 |  | 81.3%
11 | NC(N)=NC(=O)c1nc(Cl)c(N)nc1N | 4.69 µM (active) | 
12 | O=C(NNC(=O)c1ccc(CNS(=O)(=O)c2ccc(F)c(Cl)c2)cc1)c1ccccc1 |  | 104%
13 | Cc1ccc(C(C)(O)c2nc3ccccc3s2)c(C)c1 (stereo not given) | 14.8 µM (active) | 
14 | O=C(c1ccc(C(=O)N2CCC(N3CCCC3)CC2)c(Nc2ccccc2)c1)N1CCC(N2CCCC2)CC1 |  | 105%
15 | COc1cc(O)c2c(c1)C1OC1C[C@H](O)[C@H](O)C(=O)C=CC[C@H](C)OC2=O (stereo not given in full) | 18.7 µM (active) | 
16 | CCOC(=O)N1CCC(=C2c3ccc(Cl)cc3CCc3cccnc32)CC1 |  | 98%
17 | COc1ccnc(CS(=O)c2nc3ccc(OC(F)F)cc3[nH]2)c1OC (stereo not given) |  | 104%
18 | CCCn1c(=O)c2[nH]c(C34CC5CC3C[C@@H](C5)C4)nc2n(CCC)c1=O |  | 96.9%
19 | OC(CN1CCC(Cc2ccc(F)cc2)CC1)c1ccc(Cl)cc1 (stereo not given) |  | 103%
20 | O=C(NC[C@H](O)CN1CCc2ccccc2C1)c1cc(NC2COC2)ncn1 |  | 79.5%

Row | Structure (SMILES) | Potency | viability
21 | C=C1[C@H](n2cnc3c(=O)[nH]c(N)nc32)C[C@H](O)[C@H]1CO | 2.96 µM (active) | 
22 | C[C@](N)(Cc1ccc(O)c(O)c1)C(=O)O |  | 99.2%
23 | Cc1cccc(C#Cc2ccccc2)n1 |  | 81.4%
24 | CCc1cnn2c(NCc3ccc[n+]([O-])c3)cc(N3CCCC[C@@H]3CCO)nc12 | 0.118 µM (active) | 
25 | Cn1cc(-c2ccc3nnc(C(F)(F)c4ccc5ncccc5c4)n3n2)cn1 |  | 80.5%
26 | CC(=O)SC[C@@H](C)C(=O)N1CCC[C@H]1C(=O)N[C@@H](Cc1ccccc1)C(=O)O |  | 98.4%
27 | NC(=O)c1noc([C@H](CCCC2CCCCC2)CC(=O)NO)n1 | 18.7 µM (active) | 
28 | Cc1cc(C(=O)NOCCO)c(Nc2ccc(I)cc2F)n(C)c1=O |  | 74.4%
29 | Cc1ccccc1C(=O)Nc1ccc(C(=O)N2CCCC(O)c3cc(Cl)ccc32)c(C)c1 (stereo not given) |  | 100%
30 | Cc1cc(Nc2ncc3c(n2)N(C)C(=O)N(c2cc(NC(=O)c4cccc(C(F)(F)F)c4)ccc2C)C3)n(C)n1 | 5.9 µM (active) | 
31 | CC1COc2c(N3CCN(C)CC3)c(F)cc3c(=O)c(C(=O)O)cn1c23 (stereo not given) |  | 93.9%
32 | CC(=O)NC(C)c1ccc(Oc2ccc(OC(C)C)cc2)cc1 (stereo not given) |  | 96.7%
33 | COC[C@H](NC(=O)c1cnc(C)s1)C(=O)N[C@@H](COC)C(=O)N[C@@H](Cc1ccccc1)C(=O)[C@@]1(C)CO1 | 0.264 µM (active) | 
34 | COc1cc2nc(N3CCN(C(=O)C4CCCO4)CC3)nc(N)c2cc1OC (stereo not given) |  | 97.8%
35 | O=c1[nH]nc(Sc2ncc([N+](=O)[O-])s2)n1-c1ccc2c(c1)OCCO2 | 8.33 µM (active) | 
36 | Cc1c(-c2cccc3c(CCCOc4cccc5ccccc45)c(C(=O)O)n(Cc4cccnc4)c23)c(COc2ccc(N3CCN([S+](=O)([O-])N(C)C)CC3)cc2)nn1C |  | 88.9%
37 | Cc1ccc(CN2CCNCC2)cc1NC(=O)CNc1ccc(F)c(F)c1 |  | 105%
38 | CC(C)[C@H](N)C(=O)OCCOCn1cnc2c(=O)[nH]c(N)nc21 |  | 110%
39 | CC#CCn1c(N2CCC[C@@H](N)C2)nc2c1c(=O)n(Cc1nc(C)c3ccccc3n1)c(=O)n2C |  | 105%
40 | CC(C)(CO)[C@@H](O)C(=O)NCCC(=O)O |  | 114%

Source: PubChem BioAssay (NCATS)
